Among all 63,000 compounds or so, about 30 (0.05%) were called active. How the calls were made is not given here. The list is a sample of the results.
Target: G protein-activated inward rectifier potassium channel 2 (Homo sapiens) (UniProt P48051)
Experiment: activators of human GIRK2 potassium channels (AID 1259325)
Conditions: HEK293-GIRK2 thallium flux, Thallos fluorescence, MPD

G protein-activated inward rectifier potassium channel 2 (Homo sapiens), sequence (P48051 whole entry, looked up): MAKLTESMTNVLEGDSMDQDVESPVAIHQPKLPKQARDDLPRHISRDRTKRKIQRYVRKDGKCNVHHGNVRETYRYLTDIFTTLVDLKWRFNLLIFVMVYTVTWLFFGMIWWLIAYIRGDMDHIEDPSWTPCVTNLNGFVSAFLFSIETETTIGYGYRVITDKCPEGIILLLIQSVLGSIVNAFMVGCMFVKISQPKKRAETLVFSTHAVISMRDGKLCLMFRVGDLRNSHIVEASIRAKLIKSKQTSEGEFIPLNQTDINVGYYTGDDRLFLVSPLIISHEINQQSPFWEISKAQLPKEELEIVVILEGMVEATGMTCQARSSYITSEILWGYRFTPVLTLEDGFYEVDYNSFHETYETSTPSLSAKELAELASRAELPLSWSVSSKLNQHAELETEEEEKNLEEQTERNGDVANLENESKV

SMILES | outcome
Cc1cc(NC(=O)c2ccc([N+](=O)[O-])o2)n(-c2nc3c(F)cccc3s2)n1 | inactive
O=C(Cc1csc(Nc2ccc(OC(F)(F)F)cc2)n1)NCc1ccncc1 | inactive
COC(=O)c1ccccc1NS(=O)(=O)c1ccc(N2C(=O)CCC2=O)cc1 | inactive
Cc1cc(C(=O)Nc2nc3c(C)ccc(Cl)c3s2)on1 | inactive
COc1ccc(CC(=O)NC2CC(O)C(CO)C2)cc1OC (stereo not drawn) | inactive
Cc1cc(C)c(C)c(S(=O)(=O)N2CCC(S(C)(=O)=O)C2)c1C (stereo not drawn) | inactive
O=C(OC1CN(c2nc3c(Cl)cccc3s2)C1)c1ccc(=O)[nH]n1 | inactive
O=C(c1ccc(OC(F)(F)F)cc1)N1CCC(CSC2=NCCS2)CC1 | inactive
COc1ccc(-c2csc(Cc3nc(-c4ccc(C(F)(F)F)cc4)no3)n2)cc1OC | inactive
COc1cc(C2c3c(oc4ccc(C)cc4c3=O)C(=O)N2CCO)cc(OC)c1OC (stereo not drawn) | inactive
Cc1oc2cc(OC(=O)N3CCOCC3)ccc2c(=O)c1-c1ccc(Br)cc1 | inactive
O=C(CSc1nc2ccccc2o1)N1CCN(c2cc(N3CCCCC3)ncn2)CC1 | inactive
O=C(Nn1cnc2c(cnn2-c2ccccc2)c1=O)c1ccc(Cl)cc1Cl | inactive
O=C1/C(=C/c2cc(Br)cc3c2OCOC3)Oc2cc(OC(=O)N3CCOCC3)ccc21 | inactive
Cc1ccc(Nc2c(C(=O)N3CCOCC3)cnc3ccccc23)cc1C | inactive
COc1ccc(NC(=O)CCc2csc(NC(=O)c3ccc[nH]c3=O)n2)cc1Cl | inactive
COCCCn1c(C(=O)Nc2cccc(C)c2C)cc2c(=O)n(C)c(=O)n(C)c21 | inactive
COc1ccc(C2C(C(=O)Nc3ccccc3)=C(C)Nc3nc(C)nn32)cc1OC (stereo not drawn) | inactive
COc1ccccc1OCC#CCNC(=O)CSc1nc2ccccc2s1 | inactive
CCOc1ccccc1C(=O)Nc1ccc(C)c(N2CCCC2=O)c1 | inactive
COC(=O)c1ccc(S(=O)(=O)NCCC(O)c2cc(C)oc2C)cc1 (stereo not drawn) | inactive
Cc1nnsc1C(=O)NCC1CCN(C(=O)c2ccoc2)CC1 | inactive
CCC1CCCCN1C(=O)c1cnc2nc(C)ccc2c1Nc1ccc(S(C)(=O)=O)cc1 (stereo not drawn) | inactive
COc1ccc(NC(=O)c2cn(Cc3ccc(NC(=O)c4ccccc4F)cc3)cn2)cc1 | inactive
CS(=O)(=O)N1CCc2nc(NC(=O)/C=C/c3ccccc3Cl)sc2C1 | inactive
C=C1C(=O)O[C@H](CCCCCCCC)C1C(=O)O (stereo partly drawn) | inactive

SMILES | outcome
COc1cc(CN2CC(c3nc4ccc(C)cc4[nH]3)C2)cc(OC)c1 | inactive
COc1ccc(C(O)=C2C(=O)C(=O)N(c3cc(C)on3)C2c2ccc(C)cc2)cc1OC (stereo not drawn) | inactive
COc1cc(OC)cc(C(=O)Nc2ccc(Cl)c3ncsc23)c1 | inactive
Cc1ccc(=O)n(CC(=O)N2CCC(Cc3ccccc3)CC2)n1 | inactive
O=S(=O)(c1cccc(Cl)c1Cl)N1CCN(c2ccc(-c3ccccc3)nn2)CC1 | inactive
O=C(C1CCN(c2ccc(-c3ccccc3)nn2)CC1)N1CCN(Cc2ccccc2)CC1 | inactive
COc1ccc(N2CCN(CCCn3c(C)cn4c5c(=O)[nH]c(=O)n(C)c5nc34)CC2)cc1 | inactive
O=C(O)CCC/C=C\C[C@@H]1[C@@H](/C=C/C(=O)COc2cccc(C(F)(F)F)c2)[C@H](O)C[C@@H]1O | inactive
O=C(c1cc(-c2ccco2)[nH]n1)N1CC(c2nc(-c3ccc[nH]c3=O)no2)C1 | inactive
COc1ccc(OCc2noc(CNC(=O)/C=C/c3cccs3)n2)cc1 | inactive
COc1ccc(OCc2noc(CNC(=O)c3ccc4nsnc4c3)n2)cc1 | inactive
CC1CCC(NC(=O)C2CCN(c3nc4c(-c5ccccc5F)csc4c(=O)[nH]3)CC2)CC1 (stereo not drawn) | inactive
Cc1ccc(C)c(NC(=O)CSc2ncnc3nc(N4CCc5ccccc5C4)sc23)c1 | inactive
O=C1NC(=NCCc2cccc(F)c2)S/C1=C\c1ccc2ncccc2c1 | inactive
O=C(NCCC(O)c1cccc2ccccc12)Nc1ccccc1 (stereo not drawn) | inactive
O=C(Cc1ccccc1Cl)N1CCCC(c2nnc(-c3ccccc3F)s2)C1 (stereo not drawn) | inactive
CC(=O)Nc1nc2c(s1)CN(CC(=O)Nc1ccc(OC(F)(F)F)cc1)CC2 | inactive
CCOCCn1c(-n2nc(C)cc2C)nc2c1c(=O)n(Cc1ccccc1F)c(=O)n2C | inactive
CCOC(=O)C1CCc2sc(NC(=O)CCc3c(C)nn(C)c3C)nc21 (stereo not drawn) | inactive
O=S(=O)(/C=C/c1ccccc1)NCc1ccc(C(O)c2cccs2)s1 (stereo not drawn) | inactive
COC(=O)c1ccccc1NC(=O)Cn1nc2nc(N3CCCC(C)C3)ccn2c1=O (stereo not drawn) | inactive
Cc1cccc(Cn2c(N3CCC(C(N)=O)CC3)nc3c2c(=O)[nH]c(=O)n3C)c1 | inactive
CCCn1c(=O)c2cc(Cl)ccc2n2c(SCC(=O)Nc3ccc4c(c3)OCO4)nnc12 | inactive
O=C(NCc1ccc2c(c1)OCO2)C1CCN(c2ncnc3c2sc2ncccc23)CC1 | inactive
COc1ccc2c(=O)c3c(oc2c1)C(=O)N(CCCN(C)C)C3c1ccccc1 (stereo not drawn) | inactive
CC(=O)Nc1cccc(C#Cc2cncnc2Nc2ccc(OCc3cccc(F)c3)c(Cl)c2)n1 | inactive

SMILES | outcome
O=S(=O)(Cc1nc(-c2ccc(OCc3ccccc3)cc2)no1)c1ccccc1 | inactive
O=C(NC1CCN(C(=O)c2cn(-c3ccc(Cl)cc3)nn2)CC1)C1CCCC1 | inactive
COc1cccc(CSc2nc(C)c(CC(=O)Nc3cccc(Cl)c3C)c(=O)[nH]2)c1 | inactive
COc1cc(-c2nc(CSc3nc4ccccc4c(=O)n3C)c(C)o2)cc(OC)c1OC | inactive
Cc1cn2c3c(=O)n(Cc4ccc(Br)cc4)c(=O)n(C)c3nc2n1CCCO | inactive
COc1ccc(S(=O)(=O)Nc2cccc(N3CCCCC3=O)c2)cc1 | inactive
C#CCn1c(COc2ccccc2OC)nc2ccccc21 | inactive
O=C(CCSc1ccccc1)NCCCn1ncccc1=O | inactive
CC(O)C(O)(C(=O)OCc1ccccc1NC(=O)CCC(=O)O)C(C)O (stereo not drawn) | inactive
O=C(Nc1cnoc1)c1ccc(OC(F)(F)F)cc1 | inactive
Cc1nc(-c2noc(-c3cccnc3)n2)cn1CC(=O)N1CCc2ccccc21 | inactive
O=C(Nc1cccc(F)c1)c1sccc1S(=O)(=O)N1CCN(c2ccccc2)CC1 | inactive
Cc1nc(-c2ccc(N3CCN(C(=O)NCc4ccc(F)cc4)CC3)nc2)no1 | inactive
O=C(Cc1ccc(F)cc1)N1CC(c2nc(-c3cccnc3)no2)C1 | inactive
CCc1cc(=O)n(CCNC(=O)COc2ccc(F)cc2F)cn1 | inactive
COc1ccc(S(=O)(=O)Nc2ccc3c(c2)N(C(=O)c2ccccc2)CCC3)cc1F | inactive
NC(=O)c1ccccc1OCC#CCNC(=O)c1ccc(=O)[nH]c1 | inactive
COC(=O)c1ccc2c(=O)n(-c3cc(OC)cc(OC)c3)c(N3CCSCC3)nc2c1 | inactive
Cc1cc(C(=O)Nc2nc(C(=O)N3CCN(c4cc(Cl)ccc4C)CC3)co2)no1 | inactive
Cc1nc(-c2cccc(NC(=O)c3coc(NC(=O)c4cnccn4)n3)c2)cs1 | inactive
COc1ccc(NC(=O)Cn2c(=O)nc(N3CCC(C)CC3)c3ccccc32)cc1Cl | inactive
CC(C)c1nnc(C2CCN(Cc3cccnc3)CC2)o1 | inactive
CN1CCC(n2cnc(-c3ccc(F)cc3)c2-c2ccnc(N)n2)CC1 | inactive
Cc1ccccc1N1CCN(c2nccn3c(=O)n(CC(=O)Nc4ccc(Cl)cc4)nc23)CC1 | inactive
Cn1c(=O)c2c(nc(SCCO)n2Cc2ccccc2)n(C)c1=O | inactive
O=C(CSc1nnc(Cn2ccc(=O)[nH]c2=O)o1)N1CCC(Cc2ccccc2)CC1 | inactive

SMILES | outcome
COc1ccc(-c2cc3nn(CC(=O)NCc4ccccc4Cl)c(=O)n3c(C)n2)cc1 | inactive
COc1cccc(NC(=O)c2cn(CC(O)c3ccccc3)nn2)c1 (stereo not drawn) | inactive
CN(C)CCn1c2c(c(=S)[nH]c1=O)CCC2 | inactive
CCOC(=O)CCC(=O)N1CCN(Cc2csc(-c3ccccc3)n2)CC1 | inactive
Cc1cc(N2CCN(C(=O)NC3CCCC3)CC2)ncn1 | inactive
COc1ccc(C)cc1N1CCn2c1nc1c2c(=O)n(Cc2cccc(C)c2)c(=O)n1C | inactive
Nc1nc(Nc2ccc(F)c(F)c2)ncc1[N+](=O)[O-] | inactive
O=C(NCc1cccs1)N1C2CCC1COC2 | inactive
CN1CCC(CNC(=O)c2cc(Br)ccc2Cl)CC1 | inactive
COc1ccccc1C(=O)NCCN1CCN(c2ccccc2OC)CC1 | inactive
CCNC(=O)c1cn(-c2ccc(SCC(=O)Nc3ccc(C)cc3)nn2)cn1 | inactive
Cn1cnnc1SCCNC(=O)CNC(=O)c1ccc(=O)[nH]c1 | inactive
CC(C)c1ccccc1NC(=O)Cc1cc(=O)[nH]c(SCc2ccc(F)cc2)n1 | inactive
O=C(NCc1ccccc1)Nc1nnc(-c2ccco2)o1 | inactive
NC(=O)c1ccccc1OCC#CCNC(=O)C1CCC1 | inactive
Cc1cc(C(O)CCNC(=O)Nc2ccccc2)c(C)o1 (stereo not drawn) | inactive
C#CCSc1nnc(N2CCN(c3ccccc3OC)CC2)s1 | inactive
O=C(c1ccncc1)N1CCc2cc(S(=O)(=O)N3CCOCC3)ccc21 | inactive
COc1ccc(NC(=O)C(=O)NCCC2=CCCCC2)cc1Cl | inactive
COc1ccc(-n2c(C)c(C)n3c4c(=O)n(CC(C)C)c(=O)n(C)c4nc23)cc1 | inactive
CCOc1ccccc1C(=O)Nn1cnc2c(cnn2-c2cccc(Cl)c2)c1=O | inactive
CCN(CC)C(=O)Oc1ccc2c(=O)c(-c3ccc(Br)cc3)coc2c1 | inactive
COc1ccccc1N1CCN(CCNC(=O)c2ccc(F)cc2)CC1 | inactive
CCOC(=O)c1ccc(NC(=O)c2coc(NC(=O)C3CC3)n2)cc1 | inactive
CCN(CC)c1ccc(-c2noc(CN3CCN(c4cccc(C)c4)CC3)n2)cn1 | inactive

— PubChem BioAssay AID1259325 (C. David Weaver Laboratory, Vanderbilt University, 2017)
